# GDH-TPI inh: inhibits GDH-TPI coupling enzymes, artifact for Mtb FBA screen | GDH-TPI coupled enzyme counterscreen, NADH absorbance | inhibition, % at 4.8 µM | 360,000 tested, 1.2% active | AID 588335; in the data active = inhibition above about 30%
# FadD28 FP inh: M. tuberculosis FadD28 bisubstrate binding inhibition | FadD28 bisubstrate probe binding, fluorescence polarization | inhibition, % at 12.5 µM | 360,000 tested, 0.22% active | AID 588549; in the data active = inhibition above about 8.5%, passing the limit was not always enough; inconclusive = no clear call, values can overlap the other calls
# FBA Mtb inh: inhibits M. tuberculosis FBA enzyme; 360,000 tested, 2.3% active; AID 588726; inhibition, % at 1 µM; purified M. tuberculosis FBA, fluorescence read-out; in the data active = inhibition above about 27%
# Mtb BioA inh: blocks M. tuberculosis BioA enzyme activity | purified M. tuberculosis BioA enzyme, plate reader | 360,000 tested, 0.096% active | AID 602481 | inhibition, % at 9.99 µM; in the data active = inhibition above about 40%; inconclusive = no clear call, values can overlap the other calls
# Rv3671c inh: inhibitors of M. tuberculosis serine protease Rv3671c; inhibition, % at 5.96 µM; 320,000 tested, 0.048% active; in the data active = inhibition above about 38%;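 also: extracellular domain of Rv3671c used as enzyme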
# Target sequence (P9WHR9 whole entry, looked up, the tested form may be a part): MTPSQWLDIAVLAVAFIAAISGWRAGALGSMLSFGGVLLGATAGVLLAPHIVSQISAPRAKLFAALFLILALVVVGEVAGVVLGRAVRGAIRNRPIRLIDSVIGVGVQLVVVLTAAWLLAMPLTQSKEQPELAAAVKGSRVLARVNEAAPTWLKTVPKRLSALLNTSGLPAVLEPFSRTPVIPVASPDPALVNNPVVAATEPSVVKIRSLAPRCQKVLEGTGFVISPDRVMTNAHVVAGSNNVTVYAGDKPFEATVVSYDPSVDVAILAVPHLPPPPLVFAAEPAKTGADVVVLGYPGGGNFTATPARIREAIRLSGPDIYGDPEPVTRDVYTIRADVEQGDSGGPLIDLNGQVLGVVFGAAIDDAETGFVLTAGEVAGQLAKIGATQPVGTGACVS
# A number is an active result; . = inactive; ? = inconclusive; / = no result shown; + = active, no number. In the library only some 3% were active in any assay of this set; here they are far more common.
SMILES,GDH-TPI inh,FadD28 FP inh,FBA Mtb inh,Mtb BioA inh,Rv3671c inh
Cc1nnc(NC(=O)c2oc3c(ccc4ccccc43)c2C)s1,32.2,.,.,.,.
O=S(=O)(N[C@@H]1CCCN(Cc2ccc(OCCO)cc2)C1)c1cccc2cccnc12,/,/,/,.,/
CO[C@@H]1CN(C)C(=O)c2ccc(NS(=O)(=O)c3ccccc3)cc2OC[C@H](C)N(Cc2nccs2)C[C@@H]1C,/,/,/,.,/
CCC(C)NC(=O)Cc1c(C)c2cc3c(cc2oc1=O)OC(C)(C)CC3 (stereo unspecified),.,/,189.1,.,.
COc1ccc(S(=O)(=O)Nc2ccc3c(c2)CC(=O)N([C@H](C)CO)C[C@@H](C)[C@@H](CN(C)S(=O)(=O)c2c(C)noc2C)O3)cc1,/,/,/,.,/
O=C(c1ccc(N2CCN(C(=O)c3ccccc3Br)CC2)cc1)c1cccc(F)c1,.,.,.,.,.
Cc1cc(O)cc(O)c1C=NCc1ccco1,33,.,.,/,.
CCCNC(=O)[C@@H]1[C@@H](CO)[C@@H]2Cn3c(ccc(-c4ccccc4F)c3=O)[C@@H]2N1CC1CC1,/,/,/,.,/
COc1ccc2c(c1OC)C(=O)OC2CC(=O)c1ccc(N(C)C)cc1 (stereo unspecified),30.8,.,.,.,.
Cc1cc(C)n2c(Br)c(CN3CC4CC(C3)c3cccc(=O)n3C4)nc2n1 (stereo unspecified),.,.,.,.,.
CN(C)CCCNc1oc(/C=C/c2ccccc2)nc1C#N,.,.,.,/,.
O=C(Cn1c2c(c(-c3ccccc3Cl)cc1=O)CCC2)NCC1CCCO1 (stereo unspecified),.,.,.,/,.
N#Cc1nc(-c2ccccc2)oc1N1CCCCC1,.,.,+,.,.
CCCCn1c(N)c(N(CCOC)C(=O)COC(=O)c2ccccc2NCCO)c(=O)[nH]c1=O,.,.,124.4,.,/
Cc1oc2c(CN3CCCC3)c(O)ccc2c(=O)c1-c1ccc(Cl)cc1,.,.,86,.,.
Cc1c(O)ccc2c(CC(=O)N[C@@H](Cc3ccccc3)C(=O)O)cc(=O)oc12,.,.,165,.,/
Cc1cccc(Cc2c(C)nc3nc(SCC(=O)NCc4ccco4)nn3c2C)c1,.,.,.,.,.
COc1ccc(-n2ccc(=O)c(C(=O)Nc3ccc(S(=O)(=O)Nc4nccs4)cc3)n2)cc1,40,.,.,.,.
CCOC(=O)c1cc2c(=O)n3ccccc3nc2n(CC(C)C)c1=NC(=O)c1ccco1,.,.,135.0,.,.
CC(=O)c1ccc(Oc2ccc(C(C)=O)cc2)cc1,.,.,.,.,.
Cc1cc(=O)[nH]c(N/N=C/c2cccs2)n1,.,.,.,.,.
CN1CCN(c2oc(-c3ccc([N+](=O)[O-])cc3)nc2C#N)CC1,.,.,.,/,.
O=C(C[C@@H]1CC[C@@H]2[C@H](COC[C@@H](O)CN2C(=O)Nc2cccc(Cl)c2)O1)NCc1ccccc1F,/,/,/,.,/
CCC(NC(=O)Cc1c(C)c2ccc(OC)c(C)c2oc1=O)C(=O)NC(Cc1ccc(Cl)cc1)C(=O)O (stereo unspecified),.,.,143.1,.,.
Cc1ccc(-c2cc(-c3ccc(F)cc3)nc(N)c2C#N)o1,.,.,155,.,.
SMILES,GDH-TPI inh,FadD28 FP inh,FBA Mtb inh,Mtb BioA inh,Rv3671c inh
Nc1ccc2ccccc2c1[N+](=O)[O-],.,.,.,/,/
COC(=O)[C@H]1[C@H](CO)[C@H]2Cn3c(ccc(C4=CCCC4)c3=O)[C@H]2N1C(=O)C1CC1,/,/,/,.,/
COc1ccc(-c2cc(-c3ccccc3)[n+](C)c(-c3ccccc3)c2)cc1,.,.,35,/,.
O=C(C[C@H]1CC[C@@H]2[C@H](COC[C@H](O)CN2C(=O)c2ccccc2F)O1)NCc1ccccc1,/,/,/,.,/
Cc1cc(=O)oc2cc(NC(=O)CCC(=O)O)ccc12,.,.,196.8,.,.
COc1ccc(C(=O)NNC(=S)NC(=O)c2cccc([N+](=O)[O-])c2)cc1,35,.,.,.,.
COc1ccc(NC(=O)C2=CC(c3ccco3)=NS(=O)(=O)N2C)cc1OC,.,.,.,.,.
COc1ccc(C#Cc2cnc3c(c2)C(=O)N([C@H](C)CO)C[C@H](C)[C@H](CN(C)S(=O)(=O)c2cccc(F)c2)O3)cc1OC,/,/,/,.,/
COc1ccccc1/C=N/NC(=S)NCc1ccco1,38,.,.,.,.
Cc1ccc(S(=O)(=O)c2n[nH]n3c2nc(=O)c2ccccc23)cc1,.,.,.,.,.
C[C@@H]1CN([C@H](C)CO)C(=O)c2cc(NS(=O)(=O)c3cccs3)ccc2O[C@@H](C)CCCCO[C@H]1CN(C)C(=O)NC1CCCCC1,/,/,/,.,/
COc1ccc(CN(C)C[C@H]2OCCCC[C@@H](C)Oc3ccc(NC(=O)C4CCCCC4)cc3C(=O)N([C@H](C)CO)C[C@@H]2C)cc1,/,/,/,.,/
CCC(=O)N(C)C[C@H]1Oc2cc(-c3cccc(OC)c3)ccc2S(=O)(=O)N([C@H](C)CO)C[C@@H]1C,/,/,/,.,/
COCCOC(=O)c1cc(C(=O)c2cc(F)ccc2O)coc1=N,36.6,.,.,.,.
Nc1cc(Cl)nc(N/N=C/c2ccc([N+](=O)[O-])cc2)n1,33,.,.,.,.
CCOc1ccccc1-n1c(=S)sc2c(=O)n(-c3ccc(C)cc3)c(=S)[nH]c21,.,.,.,/,.
COc1cc(OC)cc(-c2c(C#Cc3ccsc3)c3cc(-c4ccc(OC)c(F)c4)ccc3n2C)c1,32,.,.,.,.
C=CCc1cc(/C=C2/NC(=O)N(CC(=O)OC)C2=O)cc(OC)c1O,32.1,.,.,.,.
CC1Cc2nc(SCC(=O)N3CCN(c4ccccc4)CC3)n(C)c(=O)c2S1 (stereo unspecified),.,.,.,.,.
O=C(Nc1cccc(Oc2ccc(C(=O)O)c(C(=O)O)c2)c1)c1ccc(-c2ccccc2)cc1,.,29,.,.,.
CC1=CS/C(=C(/C#N)C(=O)N2CCOCC2)N1c1ccccc1,32,.,.,.,.
C[C@@H]1CN([C@H](C)CO)C(=O)c2cc(NC(=O)Nc3ccc(F)cc3)ccc2O[C@@H](C)CCCCO[C@H]1CN(C)Cc1ccc(C(F)(F)F)cc1,/,/,/,.,/
C[C@H](NC(=O)C[C@@H]1CC[C@H](NC(=O)Cc2ccccn2)[C@@H](CO)O1)c1ccccc1,/,/,/,.,/
COc1ccccc1OCCN1C(=O)S/C(=C\c2ccco2)C1=O,34,.,.,.,.
COCCNC(=O)[C@H](C)[C@H]1C[C@]1(C)[C@H](NC(=O)OCc1ccccc1)c1ccccc1,.,.,168,.,.
CC(=O)N1[C@@H]2c3ccc(/C=C/c4ccccc4)c(=O)n3C[C@H]1[C@H](CO)[C@H]2C(=O)NCC1CC1,/,/,/,.,/
CN(C)c1ccc2c(c1)[C@@H]1C[C@H](CC(=O)NCc3ccccc3)O[C@@H](CO)[C@@H]1O2,/,/,/,.,/
O=C(NC1CC1)c1cc(-c2ccco2)nc2ccccc12,.,.,63.0,.,/
CCCN(C)C[C@@H]1Oc2ncc(-c3ccccc3OC)cc2C(=O)N([C@H](C)CO)C[C@H]1C,/,/,/,.,/
O=C(N=Nc1c(O)[nH]c2ccccc12)Nc1ccccc1,31,.,.,/,/
